# Source: PubChem BioAssay AID686970 (National Center for Advancing Translational Sciences (NCATS), 2013)
# Out of some 360,000 compounds screened, about 6,000 (1.7%) were called active. Entries that show only a call come without a potency. Roughly 8% stayed inconclusive and do not appear here. Calls follow the shape of the dose curve; as a rule, active = well fitted cell-killing curve with a large enough effect; inconclusive = small, poorly fitted or top-dose-only effect, or effect the other way; inactive = flat fitted curve, though single readings scatter. For the sample, actives were picked, then their nearest neighbours and some compounds at random.
# Assay: qHTS for induction of synthetic lethality in tumor cells producing 2HG: qHTS for the HT-1080-NT fibrosarcoma cell line;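 also: NT is the 2HG producing partner of a matched IDH1 knockdown line; nearly all actives have a fitted effect of over 55% in size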
# Details: HT-1080-NT fibrosarcoma viability, CellTiter-Glo ATP luminescence, 48 h; series mostly up to 46.1 µM
# Method in brief: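 Read-out is CellTiter-Glo luminescence after 10 minutes at room temperature, following 48 hours' compound treatment of HT-1080-NT cells (750 cells/well, RPMI, 5% FBS, 37 degrees C).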
# Potency is read from the fitted curve at half-maximal effect.
row,SMILES,Potency
1,O=c1[nH]c2ccccc2n1C1CCN(CCOc2ccccc2)CC1,inactive
2,C=CCn1c(CC(=O)Nc2cccc(OC)c2)nnc1SCC(=O)NC1CCCCC1,inactive
3,CCNC(=O)c1ccc(OCC(=O)Nc2ccc(F)cc2)c(OC)c1,inactive
4,N#Cc1cccc(NC(=O)c2cc(C3CCCCN3C(=O)CCc3ccccc3)on2)c1 (stereo unspecified),inactive
5,Cc1ccc(O)c(CNc2nc3ccccc3[nH]2)c1,inactive
6,Cc1cc(C(C)(C)C)cc(C)c1N,inactive
7,CC1(C(=O)Nc2ccccc2Br)CCN1C(=O)CC1CC1 (stereo unspecified),inactive
8,CCc1nc2c(OCCOc3ccccc3)cccn2c1N(C)C(=O)c1ccc(OC)cc1,inactive
9,COc1ccc(/C=N/Nc2ccccc2C(=O)O)cc1,inactive
10,COc1ccc(CCn2c3c(c(=O)[nH]c2=S)CN(C(C)C)CN3)cc1OC,inactive
11,CC1(c2ccccc2)NC(=O)N(CC(=O)Nc2cc(Cl)ccc2N2CCOCC2)C1=O (stereo unspecified),inactive
12,CCn1c(/C=C/c2ccc([N+](=O)[O-])o2)nc2ccccc2c1=O,2.59 µM (active)
13,CC1(C(=O)NCc2ccc3c(c2)OCO3)CCN1C(=O)Cc1cccc2ccccc12 (stereo unspecified),inactive
14,CC(=O)Oc1ccc(Cn2c(C)c(C(=O)NCc3ccc(C#N)cc3)sc2=O)cc1,inactive
15,CCOc1cc(C=NNC(=O)CCCC(=O)NN=Cc2ccc(O)c(OCC)c2)ccc1O,inactive
16,CCCCC(=O)Nc1ccc(C(=O)Nc2cc(C(F)(F)F)ccc2Cl)cc1,16.4 µM (active)

row,SMILES,Potency
1,CCOC(=O)N1CCN(C(=O)C2CCN(S(=O)(=O)c3cc(Cl)ccc3OCC)CC2)CC1,inactive
2,Clc1ccc(-c2cc(-c3ccccn3)on2)c(Cl)c1,inactive
3,Cc1ccc(S(=O)(=O)N2C[C@H]3C(=O)C[C@@H](c4cccc5ccccc45)N(S(=O)(=O)c4ccc(C)cc4)[C@H]3C[C@H]2c2ccc(Cl)cc2)cc1,inactive
4,COc1ccc(CCNC(=O)NS(=O)(=O)c2ccc(C)cc2)cc1OC,inactive
5,COc1ncnc2c1ncn2CCCNCCN1CCOCC1,inactive
6,COc1ccc(C(=O)Nc2ccccc2C(=O)N/N=C/c2ccc(O)c(OC)c2)cc1,5.8 µM (active)
7,O=C(CSc1nc2cccc(F)c2c(=O)n1-c1ccccc1)Nc1ccc2c(c1)CCC2,inactive
8,Cc1ccc([C@H]2N[C@]3(CCCN(Cc4ccccc4)C3=O)[C@H]3C(=O)N(Cc4ccccc4)C(=O)[C@@H]23)cc1,inactive
9,CC(=O)Nc1ccc(Nc2c3ccccc3nc3ccccc23)cc1,14.6 µM (active)
10,COc1cccc(C(O)c2nc3ccccc3n2C)c1 (stereo unspecified),inactive
11,Cc1ccccc1OCCOc1ccc([N+](=O)[O-])cc1/C=N/n1cnnc1,2.31 µM (active)
12,COCCn1c(SCC(=O)Nc2ccc(F)cc2F)nc2c(c1=O)SCC2,inactive
13,CC1(C(=O)NS(=O)(=O)c2cccc(OC(F)F)c2)CCN1C(=O)COc1ccc(Cl)cc1 (stereo unspecified),inactive
14,CSc1ncnc2c1ncn2CCCNCC(C)c1ccccc1 (stereo unspecified),inactive
15,Cc1cc(C)nc(SCc2ccccc2C#N)n1,inactive
